Test results reported in PubChem BioAssay (NCI).
Compounds without any hit were thinned out: in the full panel of roughly 83,000, 20% have a hit.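 Values shown are percent growth following 48 h exposure of cells in 96-well plates to a single concentration of compound; below 10 was considered active.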 Values without a mark were called inactive. Active and inactive are the calls of the source.

These compounds were tested on HCT-15 colon (assay: NCI-60 one-dose screen, 48 h (100 = growth as untreated, 0 = no growth, -100 = all killed)). Details: 10 µM unless noted.
Experimental: Growth inhibition of the HCT-15 human tumor cell line is measured as a screen for anti-cancer activity. Cells are grown in 96 well plates and exposed to the test compound for 48 hours. Compounds are tested at a single concentration, which is 10^-5 M for most compounds. The reported endpoint is percent growth (GI% or GIPRCNT), where numbers from 0 - 100% represent growth inhibition, and numbers from -100% - 0 represent cell death. For example, a value of 40 represents 60% growth inhibition. A value of 0 means no net growth occurred over the course of the experiment. A value of -40 indicates 40% of cells at the beginning of the experiment died by the end of the experiment. A value of -100 means all cells are dead at the end of the experiment.
NCI-60 Human Tumor Cell Lines Screen was performed using the standard one-dose NCI protocol, which is described in more detail at https://dtp.cancer.gov/discovery_development/nci-60/default.htm.
Compounds with GIPRCNT values below 10 were considered active. Activity score was based on GIPRCNT using the following formula: […]
Score is 0 for GIPRCNT values of 100 or above, 50 for GIPRCNT values of 0, and 100 for GIPRCNT values of -100.

Row | SMILES | growth
1 | CC1=CNNc2c3ncnc-3ncn21 | 102%
2 | CCC1CCc2nc3sc(C(=O)Nc4ccccc4C)c(N)c3cc2C1 (stereo not given) | 26.3%
3 | O=C(O)C(Cc1ccccc1)N1C(=O)/C(=C/C(Cl)=C/c2ccc([N+](=O)[O-])cc2)SC1=S (stereo not given) | 41.2%
4 | CN=S(=O)(NC(=O)c1ccc(Cl)cc1Cl)c1ccc(Br)s1 (stereo not given) | 99.9%
5 | CCCCCCCCCCCCCCCCC(Br)C(=O)O (stereo not given) | 83%
6 | CCCCCCCN(CCCCCCC)C(=N)c1ccc(OC)c2ccccc12 | -81.4% (active)
7 | O=C(Nc1ccccc1)OCC1OCOC(COC(=O)Nc2ccccc2)C1OC(=O)Nc1ccccc1 (stereo not given) | 51.7%
8 | CCOC(=O)CC/C(C)=N\Nc1ccc([N+](=O)[O-])cc1 | 35.8%
9 | CSc1nc(-c2cc3ccccc3o2)cc(-c2ccc(Cl)cc2)c1C#N | 31.1%
10 | NC(=O)c1cccc(N2Cc3ccccc3OC3=C2C(=O)c2c(O)ccc(O)c2C3=O)c1 | -49.7% (active)
11 | O=C(Nc1ccc(I)cc1)c1cccc([N+](=O)[O-])c1O | 18.6%
12 | COc1cc(Cn2c(SCCC(=O)Nc3ccc(F)cc3)nc3ccccc3c2=O)cc(OC)c1OC | 79%
13 | NC(=O)c1c(NC(=O)c2ccc3c(c2)OCO3)sc2c1CCC(=O)C2 | -40.5% (active)
14 | CCCCCCCCCCC/C=C\C[C@H](O)C/C=C1/C(=O)C=C[C@@H]1C/C=C\CCCC(=O)OC | -43% (active)
15 | CCOP(=O)(CCN1CCN(CCCCCOc2cc3c(cc2OC)C(=O)N2CCC[C@H]2C=N3)CC1)OCC | 104%
16 | COc1ccc(/C=C/C(=O)c2ccc(NC(=O)CN3CCN(c4cc5c(cc4F)c(=O)c(C(=O)O)cn5C4CC4)CC3)cc2)cc1 | 108%
17 | CC(=O)/C=C/c1cc2cc(Cl)ccc2[nH]c1=O | 76%
18 | Cc1ccc2c(c1)ncn2-c1ncnc2c1CC(C)c1ccccc1N2C (stereo not given) | 8.43% (active)
19 | Clc1ccc2c(c1)NC1(CCSc3ccccc31)n1nccc1-2 (stereo not given) | 98.5%
20 | Oc1ccc(N=Cc2ccccc2)cc1 | 82%

Row | SMILES | growth
21 | CC/C=C\C/C=C\C[C@H](O)C/C=C1/C(=O)C=C[C@H]1C/C=C\CCC(=O)OC | -13.3% [8.25 µM] (active)
22 | C#CCN1C(=O)/C(=c2\sc3n(c2=O)NC2C(N=3)N(CC)C(=O)N2CC)c2ccccc21 (stereo not given) | 43.8%
23 | CCOC(=O)/C=C\C(=O)NC(N)=O | 99.9%
24 | O=S(=O)(c1ccccc1)n1ccc(-c2ccc3c(c2)CCO3)n1 | 92.8%
25 | COc1ccc(C2CC(=O)Nc3c2c(C)nn3-c2nc3ccccc3[nH]2)cc1OC (stereo not given) | 85.9%
26 | Nc1c(C(=O)Nc2cccc(C(F)(F)F)c2)sc2nc3c(cc12)C(O)CCC3 (stereo not given) | 36.7%
27 | Cc1cc(NC(=O)COC(=O)c2sc3cc(F)ccc3c2Cl)no1 | 106%
28 | COc1ccc(C2=NN(c3ccc(S(N)(=O)=O)cc3)C(c3cn(-c4ccccc4)nc3-c3ccc(Cl)cc3)C2)cc1 (stereo not given) | 80.8%
29 | CCCCn1c(=O)c(C2CNC(=O)c3ccccc3N2)cc2ccccc21 (stereo not given) | 101%
30 | COc1cc2nc(SCc3cc(OC)c(OC)c(OC)c3)n(Cc3ccccc3)c(=O)c2cc1OC | 20.1%
31 | COc1ccc(NC(=O)CSc2nc3ccccc3c(=O)n2Cc2cc(OC)c(OC)c(OC)c2)cc1 | 89.5%
32 | CCCCC(N)(C(=O)O)C1CCCC1 (stereo not given) | 96.2%
33 | C=C1C(=O)O[C@H]2[C@H]1CC/C(COC(=O)NCCc1ccc(Br)cc1)=C\CC[C@@]1(C)O[C@@H]21 | 1.58% (active)
34 | C=C1C(=O)O[C@H]2[C@H]1CC/C(COC(=O)NCc1ccc(OC)cc1)=C\CC[C@@]1(C)O[C@@H]21 | 12.9%
35 | CN(C)CCCNC(=O)C(c1ccccc1)c1ccccc1 | 104%
36 | O=C(Nc1ccc(Cl)cc1)c1cc(-c2ccc(F)cc2)c2sc(=O)[nH]c2n1 | 13.1%
37 | O=c1[nH]c2ccccc2cc1-c1nnc(Cc2ccccc2)o1 | 49%
38 | COc1ncc(-c2ccc3ncnc(Nc4cccc(Cl)c4)c3c2)cc1N(S(C)(=O)=O)S(C)(=O)=O | 54.9%
39 | CCN1C(=O)/C(=c2\sc3n(c2=O)C2C(NN=3)N(CC)C(=S)N2CC)c2ccccc21 (stereo not given) | 100%
40 | COc1ccc2c(c1)NC(=O)CN2c1nc(C)nc2ccccc12 | 9.21% (active)
